In PubChem BioAssay (Tox21) one finds outcome, Potency and activity change, negative = cytotoxicity data, which are given here for 27 compounds.

SMILES strings stand for the structures. Records with an inconclusive call do not appear. The source holds several records for some structures; these can differ, active in one and inactive in another. Calls of active or inactive are those of the source. Calls come from the whole dose curve; as a rule, active = well fitted curve in the direction sought with a large enough effect in the repeat runs; inconclusive = weak or mixed curves; inactive = no such curve, though single readings can be large; an effect the other way counts as inactive or inconclusive.

The nature of experiment [1]: A CellTox Green Cytotoxicity Assay to monitor cytotoxicity in HEK293 cells - 8 hour (AID 1224884). Note: nearly all actives have a fitted effect of over 35% in size. To be noted: CellTox Green fluorescence; series mostly up to 76.8 µM. In outline:
(§1)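 Homogeneous no-lysis format: HEK293 cell suspension mixed with CellTox Green reagent, seeded, incubated 5 h at 37 C/5% CO2, then dosed by pintool with compound in DMSO.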

Experiment [2] can be described thus: qHTS RealTime-Glo MT Cell Viability Assay in HepG2 cells - 16 hour (AID 1224885). Note: nearly all actives have a fitted effect of over 50% in size. To be noted: RealTime-Glo luminescence; series mostly up to 76.8 µM. Put shortly:
(§2)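 Luminescence read-out: viable HepG2 cells reduce a prosubstrate to a NanoLuc substrate, giving a signal proportional to live cell number. Reads taken at 0, 8, 16, 24, 32 and 40 h of compound exposure at 37 C.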
(In qHTS, concentration-response curves come from the screen itself.)

Experiment [3] can be described thus: qHTS RealTime-Glo MT Cell Viability Assay in HEK293 cells - 24 hour (AID 1224886). For activity change, negative = cytotoxicity: top concentration of the series differs between compounds. Note: nearly all actives have a fitted effect of over 50% in size. Note: potency is the fitted concentration of half-maximal effect. To be noted: RealTime-Glo luminescence; series mostly up to 76.8 µM. In outline:
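Nonlytic real-time viability readout: viable cells convert prosubstrate to NanoLuc substrate, giving luminescence proportional to live cell number. HEK293, 600 cells/well, compound added after 5 h, continuous culture at 37 C.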

Experiment [4] is described as follows: qHTS RealTime-Glo MT Cell Viability Assay in HEK293 cells - 8 hour (AID 1224887). Note: top concentration of the series differs between compounds; nearly all actives have a fitted effect of over 50% in size. To be noted: RealTime-Glo luminescence; series mostly up to 76.8 µM. Put shortly:
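Measured as luminescence from the same continuously cultured HEK293 wells at successive time points (0, 8, 16, 24, 32, 40 h) after compound addition. Reagent present from seeding; dosing at 5 h; incubation 37 C.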

Experiment [5] can be described thus: A CellTox Green Cytotoxicity Assay to monitor cytotoxicity in HEK293 cells - 16 hour (AID 1224888). Note: nearly all actives have a fitted effect of over 35% in size. To be noted: CellTox Green fluorescence, stronger effect = higher value; series mostly up to 76.8 µM. Put shortly: as §1
Experiment [6] can be described thus: qHTS RealTime-Glo MT Cell Viability Assay in HepG2 cells - 0 hour (AID 1224889). Note: nearly all actives have a fitted effect of over 50% in size. To be noted: RealTime-Glo luminescence; series mostly up to 76.8 µM. Put shortly:
as §2

Experiment [7] can be described thus: A CellTox Green Cytotoxicity Assay to monitor cytotoxicity in HepG2 cells - 8 hour (AID 1224890). Note: nearly all actives have a fitted effect of over 45% in size. To be noted: CellTox Green fluorescence; series mostly up to 76.8 µM. In outline:
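Fluorescent DNA-binding dye, 600 HepG2 cells/well, 5 h preincubation then compound in DMSO; same plates read at 0–40 h, 37 C.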

Experiment [8] in a line: qHTS assay to identify small molecule antagonists of the estrogen receptor alpha (ER-alpha) signaling pathway using the BG1 cell line in the presence of 0.1 nM 17-beta-estradiol - cell viability counter screen (AID 1259241). Note: nearly all actives have a fitted effect of over 40% in size. To be noted: VM7Luc4E2 (BG1) viability, CellTiter-Fluor protease, 22 h, 0.1 nM estradiol agonist added; series mostly up to 92.4 µM. Put shortly:
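In this screen, hormone-deprived VM7Luc4E2 cells were seeded at 4,000 per well, dosed with compound and 0.1 nM estradiol final, and incubated 22 hr at 37C and 5% CO2; fluorogenic live-cell protease signal reported viability.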

The nature of experiment [9]: qHTS assay to identify small molecule antagonists of the androgen receptor (AR) signaling pathway using the MDA cell line in the presence of 0.5 nM R1881 - cell viability counter screen (AID 1259242). Note: nearly all actives have a fitted effect of over 45% in size. To be noted: MDA-kb2 viability, CellTiter-Fluor protease fluorescence, 16 h; series mostly up to 92.4 µM. Put shortly: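 Human breast carcinoma MDA-kb2 cells, cultured without CO2, receive compounds alongside 0.5 nM (final) R1881 agonist. After 16 hr at 37C, viability is taken as live-cell protease signal.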
% is set by controls: 0 for no effect and ±100 for the full control effect.

With `COS(C)(=O)=O`, the result in experiment [1], in experiment [2], in [5] and in experiment [9] was inactive. Besides, the Potency entry in [3], in experiment [4], in [6], in experiment [7] and in experiment [8] was “inactive” each time.
As to `O=C(O)CCCCCCCCCCC(=O)O`, the compound was classed as inactive in experiment [1], in experiment [2], in experiment [5] and in [9]. Moreover, the Potency entry in experiment [3], in experiment [4], in experiment [6], in experiment [7] and in experiment [8] was “inactive” each time.
Regarding `Fc1ccc(Br)cc1`, the call in experiment [1], in experiment [2], in experiment [5] and in experiment [9] was inactive. The Potency result in experiment [3], in experiment [4], in experiment [6], in experiment [7] and in experiment [8] was “inactive” throughout.
`CCCCCCCCCCCCCCO`: the call in [1], in experiment [2], in experiment [5] and in experiment [9] was inactive. The Potency result in [3], in experiment [4], in [6], in experiment [7] and in experiment [8] was “inactive” in each case.
Consider `OCC(CO)(CBr)CBr`, for which the outcome in experiment [1], in [2], in [5] and in experiment [9] was inactive. Moreover, the Potency entry in experiment [3], in experiment [4], in experiment [6], in [7] and in experiment [8] was “inactive” in each case.
Take `O=c1[nH]nnc2ccccc12`: the call in experiment [1], in [2], in [5] and in experiment [9] was inactive. The Potency result in experiment [3], in experiment [4], in [6], in experiment [7] and in [8] was “inactive” throughout.
Take `COc1ccc(Nc2ccccc2)c(C)c1`: the result in [1], in experiment [2], in experiment [5] and in [9] was inactive. Also, the Potency entry in experiment [3], in experiment [4], in experiment [6], in experiment [7] and in experiment [8] was “inactive” in each case.
Take `Cc1ccc(S(N)(=O)=O)cc1`: the compound was called inactive in experiment [1], in [2], in experiment [5] and in experiment [9]. Besides, the Potency result in experiment [3], in experiment [4], in [6], in experiment [7] and in [8] was “inactive” each time.
For the compound `CCCCC(CC)COC(=O)CS` (configuration not stated), the compound was classed as inactive in experiment [1], in experiment [2], in experiment [5] and in [9]. The Potency result in [3], in [4], in experiment [6], in [7] and in experiment [8] was “inactive” throughout.
In the case of `N[C@@H](Cc1cc(I)c(Oc2cc(I)c(O)c(I)c2)c(I)c1)C(=O)O`, the outcome in experiment [1], in experiment [2], in [5] and in experiment [9] was inactive. In addition, the Potency result in [3], in experiment [4], in [6], in [7] and in experiment [8] was “inactive” in each case.
For `CC1CCC2CC1C2(C)C` (configuration not stated), the compound was classed as inactive in experiment [1], in [2], in experiment [5] and in experiment [9]. Further, the Potency result in [3], in experiment [4], in experiment [6], in [7] and in [8] was “inactive” each time.
Turning to `CC(=O)Nc1ccccc1`, the call in experiment [1], in experiment [2], in experiment [5] and in experiment [9] was inactive. Besides, the Potency entry in experiment [3], in experiment [4], in experiment [6], in experiment [7] and in experiment [8] was “inactive” throughout.
For `COc1ccc(NC(C)=O)cc1N`, the call in experiment [1], in [2], in [5] and in experiment [9] was inactive. The Potency entry in experiment [3], in [6], in [7] and in experiment [8] was “inactive” each time.
As for `C=C(C)C(=O)O[C@H]1C[C@@H]2CC[C@@]1(C)C2(C)C`, the result in experiment [1], in [2], in experiment [5] and in experiment [9] was inactive. Also, the Potency in experiment [3] was 15.4 µM (active) and inactive. The Potency result in experiment [4], in experiment [6] and in [7] was “inactive” throughout.
As to `Cc1ccc2oc(=O)ccc2c1`, the outcome in [1], in experiment [2], in experiment [5] and in experiment [9] was inactive. Besides, the Potency entry in experiment [3], in experiment [6], in [7] and in [8] was “inactive” in each case.
Turning to `O=C(CC(C(=O)OC1CCCCC1)S(=O)(=O)O)OC1CCCCC1` (configuration not stated), the compound was classed as inactive in experiment [1], in experiment [2], in [5] and in experiment [9]. Also, the Potency result in [3], in experiment [6], in experiment [7] and in [8] was “inactive” each time.
On to `O=C1CCC(N2C(=O)c3ccccc3C2=O)C(=O)N1` (configuration not stated), for which the compound was called inactive in experiment [1], in [2], in [5] and in experiment [9]. Further, the Potency entry in [3], in experiment [4], in experiment [6], in experiment [7] and in [8] was “inactive” each time.
Consider `CCCCCC1=CCCC1=O`, for which the result in experiment [1], in [2], in experiment [5] and in experiment [9] was inactive. The Potency result in [3], in [4], in experiment [6], in experiment [7] and in experiment [8] was “inactive” throughout.
As to `CCCCCC/C(C=O)=C\c1ccccc1`, the result in [1], in experiment [2], in experiment [5] and in experiment [9] was inactive. In addition, the Potency result in [3], in experiment [4], in experiment [6], in experiment [7] and in experiment [8] was “inactive” in each case.
On to `CCCCCCCCCCCCc1ccccc1`, for which the outcome in experiment [1], in experiment [2], in experiment [5] and in experiment [9] was inactive. For the same compound, the Potency entry in experiment [3], in experiment [4], in experiment [6], in [7] and in experiment [8] was “inactive” throughout.
`NNc1nncc2ccccc12`: the result in experiment [1], in experiment [2], in [5] and in experiment [9] was inactive. Also, the activity change, negative = cytotoxicity was 2.63% [at 15.8 µM] (inactive) in [3] and 1.02% [at 15.8 µM] (inactive) in [4]. The Potency result in [6], in experiment [7] and in [8] was “inactive” in each case.
On to `CCCCCCCCCCCCCCCO`, for which the compound was called inactive in [1], in [2], in experiment [5] and in experiment [9]. Besides, the Potency entry in [3], in experiment [4], in experiment [6], in experiment [7] and in experiment [8] was “inactive” each time.
For `OCCOCCN1CCN(C2=Nc3ccccc3Sc3ccccc32)CC1`, the outcome in experiment [1], in [2], in experiment [5] and in [9] was inactive. Moreover, the Potency result in [3], in experiment [4], in experiment [6], in experiment [7] and in [8] was “inactive” in each case.
Turning to `CC(=O)c1ccccc1`, the outcome in [1], in experiment [2], in experiment [5] and in experiment [9] was inactive. For the same compound, the Potency entry in experiment [3], in [4], in experiment [6], in experiment [7] and in experiment [8] was “inactive” throughout.
Take `CC(C)CC(=O)CC(C)C`: the result in experiment [1], in [2], in [5] and in [9] was inactive. Besides, the Potency entry in experiment [3], in [4], in [6], in [7] and in [8] was “inactive” in each case.
Consider `CCCCCCOCCO`, for which the result in [1], in experiment [2], in experiment [5] and in experiment [9] was inactive. In addition, the Potency result in experiment [3], in experiment [6], in experiment [7] and in experiment [8] was “inactive” in each case.
Turning to `c1c[nH]cn1`, the compound was classed as inactive in [1], in experiment [2], in [5] and in experiment [9]. The Potency entry in experiment [3], in experiment [6], in experiment [7] and in [8] was “inactive” throughout.
